Assay results reported in PubChem BioAssay (NCATS).
Records with an inconclusive call do not appear. Active and inactive are the calls of the source. Unless noted, calls come from the whole dose curve; as a rule, active = well fitted curve in either direction with a large enough effect (not every such curve was filed as active); inconclusive = small, poorly fitted or top-dose-only effect, or another doubt; inactive = flat fitted curve, though single readings scatter.

How the values were obtained:
[1] = target: Lysosomal acid glucosylceramidase (Homo sapiens) (UniProt P04062); assay: Glucocerebrosidase-p2 (AID 348; in the data active = potency below about 10 µM; note: potency is the fitted concentration of half-maximal effect); conditions: purified GBA, blue fluorogenic substrate, 40 min
Chain of Lysosomal acid glucosylceramidase (Homo sapiens) (P04062 whole entry, looked up): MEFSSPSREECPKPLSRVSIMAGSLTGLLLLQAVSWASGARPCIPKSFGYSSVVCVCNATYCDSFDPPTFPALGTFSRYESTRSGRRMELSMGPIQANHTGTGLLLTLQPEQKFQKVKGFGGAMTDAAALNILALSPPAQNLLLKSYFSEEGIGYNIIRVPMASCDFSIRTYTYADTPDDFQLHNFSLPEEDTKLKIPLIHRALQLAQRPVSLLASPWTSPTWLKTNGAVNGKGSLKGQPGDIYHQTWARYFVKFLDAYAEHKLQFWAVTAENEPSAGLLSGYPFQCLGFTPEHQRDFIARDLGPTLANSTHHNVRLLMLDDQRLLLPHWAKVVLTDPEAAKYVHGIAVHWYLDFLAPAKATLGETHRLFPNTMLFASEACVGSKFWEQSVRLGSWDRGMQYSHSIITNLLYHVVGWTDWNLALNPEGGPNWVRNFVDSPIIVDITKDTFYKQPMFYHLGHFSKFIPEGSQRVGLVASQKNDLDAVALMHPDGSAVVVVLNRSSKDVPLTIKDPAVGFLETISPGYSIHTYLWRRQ
Outline: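 Normal human glucocerebrosidase (0.2 nM) with blue fluorogenic substrate (80 uM final) in citrate/phosphate pH 5.9 with 10mM sodium taurocholate, 0.01% tween-20; 40 min RT, NaOH/glycine stop; fluorescence Ex 365/Em 440; AC50 from a titration from 0.6 nM upwards.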

[2] = AP1 Signaling Pathway (AID 357); conditions: ME-180 AP-1-bla reporter, EGF-induced, beta-lactamase ratio, 5 h; at 7.69 µM (top of the series) unless noted;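 note: ME-180 reporter cells stimulated with EGF at its EC50 level; % is set by controls: 0 for no effect and ±100 for the full control effect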
Outline: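 A ratiometric CCF4 readout (405 nm excitation; 460 and 530 nm emission) quantified AP-1-driven beta-lactamase in ME-180 cells after 5 h with compound and EC50 EGF; AC50 values were derived for activators and inhibitors.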

[3] = Stat Signaling Pathway (AID 446); conditions: ME-180 (cervical carcinoma) SIE beta-lactamase reporter, IL-6 stimulated, 5 h; at 7.69 µM (top of the series) unless noted;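 note: ME-180 cervical cancer cells given 40 pM IL-6 alongside compound; SIE-controlled beta-lactamase reporter measured as 460/530 nm FRET emission ratio; % is set by controls: 0 for no effect and ±100 for the full control effect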
Outline: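 FRET read-out (405 nm excitation, 460/530 nm emission) of a beta-lactamase reporter under a STAT-inducible element in ME-180 cervical carcinoma cells. Cells with compound receive 40 pM IL-6 for 5 h. Values are normalised to AC90 stimulation and AC90 JAK-inhibitor controls.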

[4] = target: Glucocorticoid receptor (Homo sapiens) (UniProt P04150); assay: GR-GFP Redistribution (AID 450;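 active = compounds whose dose series gives a full or clear partial fitted curve of increased nuclear translocation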; note: potency is the fitted concentration of half-maximal effect); conditions: U2OS GR-GFP nuclear translocation, laser cytometry, 2 h
Chain of Glucocorticoid receptor (Homo sapiens) (P04150 whole entry, looked up, the tested form may be a part): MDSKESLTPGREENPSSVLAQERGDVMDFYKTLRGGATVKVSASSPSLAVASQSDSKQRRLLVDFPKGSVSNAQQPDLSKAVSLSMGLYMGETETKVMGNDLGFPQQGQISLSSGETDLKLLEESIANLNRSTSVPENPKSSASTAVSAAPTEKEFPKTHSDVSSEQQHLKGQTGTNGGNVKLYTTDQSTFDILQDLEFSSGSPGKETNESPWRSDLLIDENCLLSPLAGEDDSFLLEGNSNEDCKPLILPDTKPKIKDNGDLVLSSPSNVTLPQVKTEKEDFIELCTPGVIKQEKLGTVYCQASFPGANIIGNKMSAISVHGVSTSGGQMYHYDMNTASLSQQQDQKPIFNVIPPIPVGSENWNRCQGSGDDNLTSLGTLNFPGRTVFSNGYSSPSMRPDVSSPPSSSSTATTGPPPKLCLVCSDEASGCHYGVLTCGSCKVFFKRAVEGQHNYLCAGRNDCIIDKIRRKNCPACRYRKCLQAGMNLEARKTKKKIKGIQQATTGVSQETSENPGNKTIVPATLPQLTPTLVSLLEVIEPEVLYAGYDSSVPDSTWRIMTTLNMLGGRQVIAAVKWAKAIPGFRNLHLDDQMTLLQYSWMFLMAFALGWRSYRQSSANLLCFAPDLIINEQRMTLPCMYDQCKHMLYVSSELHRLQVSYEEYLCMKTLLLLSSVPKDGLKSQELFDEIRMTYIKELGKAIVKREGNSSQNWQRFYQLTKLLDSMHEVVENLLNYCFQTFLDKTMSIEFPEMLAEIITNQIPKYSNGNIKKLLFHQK

[5] = target: Glucocorticoid receptor (Homo sapiens) (UniProt P04150); assay: GR-EFC Redistribution (AID 451; calls by dose curve; note: potency is the fitted concentration of half-maximal effect); conditions: CHO-K1 GR-EFC translocation, beta-gal luminescence, 2 h
Outline: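 Translocation of GR-ED fusion to nuclear EA restores b-gal, read by luminescence after 1 h room-temperature detection. Engineered CHO-K1 biosensor cells, 1,000/well, exposed 2 h at 37 C to titrations up to 46 uM final.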

[6] = target: Mitogen-activated protein kinase 10 (Mus musculus) (UniProt Q61831); assay: JNK3 AlphaScreen Assay (AID 530); conditions: JNK3 lysate, c-Jun phosphorylation; series mostly up to 11.4 µM;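 note: kinase came from lysate of stimulated human HepG2 cells; signal reports phosphorylation of biotinylated GST-cJun 1-79 at Ser73 with 10 µM ATP; % is set by controls: 0 for no effect and ±100 for the full control effect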
Outline: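 Kinase buffer: 20 mM Tris-HCl pH 7.6, 10 mM MgCl2, 1 mM DTT, 0.1 mM Na3VO4, 0.01% Tween-20; ATP 10 uM. Substrate biotin-GST-cJun(1-79), enzyme from activated HepG2 lysates. Detection by Ser73 phospho-antibody AlphaScreen.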

[7] = target: 3',5'-cyclic-AMP phosphodiesterase 4B (Homo sapiens) (UniProt Q07343); assay: qHTS Assay for Inhibitors of PDE-IV (AID 607; active = well fitted activation curve with a large enough effect in the main read-out, with a control signal flat, not every such curve was filed as active; note: % of control where 0% means no effect); conditions: HEK293 ACTOne CNG channel cells, membrane potential fluorescence; series mostly up to 22.9 µM
Chain of 3',5'-cyclic-AMP phosphodiesterase 4B (Homo sapiens) (Q07343 whole entry, looked up): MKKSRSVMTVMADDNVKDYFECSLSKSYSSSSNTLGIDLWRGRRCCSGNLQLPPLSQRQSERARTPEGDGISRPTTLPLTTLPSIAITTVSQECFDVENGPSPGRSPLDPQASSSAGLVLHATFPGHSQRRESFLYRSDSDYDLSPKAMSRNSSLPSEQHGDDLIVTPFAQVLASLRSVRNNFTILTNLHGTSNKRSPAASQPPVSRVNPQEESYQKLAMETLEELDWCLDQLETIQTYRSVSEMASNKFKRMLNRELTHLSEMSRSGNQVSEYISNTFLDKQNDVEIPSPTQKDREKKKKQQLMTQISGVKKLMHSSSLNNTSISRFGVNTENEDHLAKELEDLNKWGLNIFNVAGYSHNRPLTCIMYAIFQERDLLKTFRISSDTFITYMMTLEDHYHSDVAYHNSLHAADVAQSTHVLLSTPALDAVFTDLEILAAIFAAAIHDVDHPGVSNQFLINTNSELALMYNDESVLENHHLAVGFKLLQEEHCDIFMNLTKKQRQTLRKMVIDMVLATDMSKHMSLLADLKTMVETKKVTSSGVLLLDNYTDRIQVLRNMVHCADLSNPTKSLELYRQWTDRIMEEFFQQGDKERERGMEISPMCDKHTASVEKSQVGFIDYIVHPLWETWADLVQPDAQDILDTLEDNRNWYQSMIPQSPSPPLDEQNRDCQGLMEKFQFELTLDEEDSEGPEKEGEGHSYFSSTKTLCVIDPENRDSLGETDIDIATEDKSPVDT
Outline: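 Cell-based read-out of cAMP via a modified cyclic nucleotide-gated channel and membrane potential dye (535/590 nm) in HEK293 cells expressing PDE4 endogenously. Compounds tested up to 22.9 uM final; 100 uM RO 20-1724 reference.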

[8] = NFAT Signaling Pathway (AID 444); conditions: Jurkat NFAT-bla M1, carbachol, beta-lactamase ratio, 5 h; at 7.69 µM (top of the series) unless noted;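 note: carbachol stimulus at about its EC50 of 1 µM final; % is set by controls: 0 for no effect and ±100 for the full control effect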
Outline: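 Read-out: CCF4 FRET ratio (460 nm/530 nm) after 1 h RT dye loading, used for %activity and AC50 from titration series. Cells: Jurkat NFAT-β-lactamase/M1 line, treated with compound plus 1 uM carbachol for 5 h, 37 °C.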

[9] = target: Cytochrome P450 2C9 (Homo sapiens) (UniProt P11712); assay: qHTS Assay for Inhibitors and Substrates of Cytochrome P450 2C9 (AID 883; active = well fitted curve in the direction sought with a large enough effect; an effect the other way counts as inactive or inconclusive; note: nearly all actives have a fitted effect of over 60% in size; note: potency is the fitted concentration of half-maximal effect); conditions: recombinant CYP2C9, luciferin-H luminescence, 60 min; series mostly up to 11.4 µM
Chain of Cytochrome P450 2C9 (Homo sapiens) (P11712 whole entry, looked up): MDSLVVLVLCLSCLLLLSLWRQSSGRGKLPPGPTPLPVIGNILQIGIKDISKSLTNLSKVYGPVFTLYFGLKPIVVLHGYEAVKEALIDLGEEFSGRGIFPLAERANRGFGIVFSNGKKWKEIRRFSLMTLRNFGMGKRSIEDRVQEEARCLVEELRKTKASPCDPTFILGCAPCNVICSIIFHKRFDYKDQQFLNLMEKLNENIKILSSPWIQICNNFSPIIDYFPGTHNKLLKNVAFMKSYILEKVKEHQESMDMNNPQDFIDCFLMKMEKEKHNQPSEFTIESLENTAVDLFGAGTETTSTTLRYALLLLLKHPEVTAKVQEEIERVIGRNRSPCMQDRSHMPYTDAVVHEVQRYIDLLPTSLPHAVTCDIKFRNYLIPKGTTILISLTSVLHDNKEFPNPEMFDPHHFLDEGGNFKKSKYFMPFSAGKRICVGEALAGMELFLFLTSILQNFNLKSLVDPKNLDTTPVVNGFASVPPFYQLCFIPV
Outline: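 Turnover of Luciferin-H (100uM, KM) by 10nM human CYP2C9 was measured over 60 min at 37C with NADPH regeneration; inhibitors and some substrates reduce luminescence. Data normalized to sulphaphenazole 57uM.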

[10] = target: Cytochrome P450 2D6 (Homo sapiens) (UniProt P10635); assay: qHTS Assay for Inhibitors and Substrates of Cytochrome P450 2D6 (AID 891; active = well fitted curve in the direction sought with a large enough effect; an effect the other way counts as inactive or inconclusive; note: nearly all actives have a fitted effect of over 60% in size; note: potency is the fitted concentration of half-maximal effect); conditions: recombinant CYP2D6, luciferin-ME EGE luminescence; series mostly up to 11.4 µM
Chain of Cytochrome P450 2D6 (Homo sapiens) (P10635 whole entry, looked up): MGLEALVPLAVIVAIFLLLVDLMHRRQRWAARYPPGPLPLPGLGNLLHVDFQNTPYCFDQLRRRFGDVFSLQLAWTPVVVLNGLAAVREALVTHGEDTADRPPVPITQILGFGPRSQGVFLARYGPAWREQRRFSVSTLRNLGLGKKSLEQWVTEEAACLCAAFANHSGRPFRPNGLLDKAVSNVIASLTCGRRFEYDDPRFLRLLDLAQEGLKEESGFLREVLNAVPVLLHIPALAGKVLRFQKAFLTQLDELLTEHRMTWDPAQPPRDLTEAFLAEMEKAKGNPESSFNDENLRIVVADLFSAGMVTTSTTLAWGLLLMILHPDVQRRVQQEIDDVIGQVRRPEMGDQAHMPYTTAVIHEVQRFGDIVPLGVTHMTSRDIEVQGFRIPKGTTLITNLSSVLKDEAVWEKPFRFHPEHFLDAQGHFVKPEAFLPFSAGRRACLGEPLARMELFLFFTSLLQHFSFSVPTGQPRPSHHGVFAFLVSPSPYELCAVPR
Outline: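 Luminescent read-out of luciferin formed by 5 nM human CYP2D6 demethylating 30 uM Luciferin-ME EGE (Km level) over 60 min at room temperature after NADPH regeneration addition. Data normalized to full inhibition by 1.43 uM quinidine.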

[11] = target: Ubiquitin carboxyl-terminal hydrolase 1 (Homo sapiens) (UniProt O94782); assay: Inhibitors of USP1/UAF1: Pilot qHTS (AID 504865; active = well fitted curve in the direction sought with a large enough effect; an effect the other way counts as inactive or inconclusive;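 note: rhodamine fluorescence freed from ubiquitin-rhodamine substrate followed over time; top concentration of the series differs between compounds; % is set by controls: 0 for no effect and ±100 for the full control effect; nearly all actives have a fitted effect of over 35% in size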); conditions: purified USP1/UAF1, Ub-rhodamine cleavage fluorescence; series mostly up to 114 µM
Chain of Ubiquitin carboxyl-terminal hydrolase 1 (Homo sapiens) (O94782 whole entry, looked up): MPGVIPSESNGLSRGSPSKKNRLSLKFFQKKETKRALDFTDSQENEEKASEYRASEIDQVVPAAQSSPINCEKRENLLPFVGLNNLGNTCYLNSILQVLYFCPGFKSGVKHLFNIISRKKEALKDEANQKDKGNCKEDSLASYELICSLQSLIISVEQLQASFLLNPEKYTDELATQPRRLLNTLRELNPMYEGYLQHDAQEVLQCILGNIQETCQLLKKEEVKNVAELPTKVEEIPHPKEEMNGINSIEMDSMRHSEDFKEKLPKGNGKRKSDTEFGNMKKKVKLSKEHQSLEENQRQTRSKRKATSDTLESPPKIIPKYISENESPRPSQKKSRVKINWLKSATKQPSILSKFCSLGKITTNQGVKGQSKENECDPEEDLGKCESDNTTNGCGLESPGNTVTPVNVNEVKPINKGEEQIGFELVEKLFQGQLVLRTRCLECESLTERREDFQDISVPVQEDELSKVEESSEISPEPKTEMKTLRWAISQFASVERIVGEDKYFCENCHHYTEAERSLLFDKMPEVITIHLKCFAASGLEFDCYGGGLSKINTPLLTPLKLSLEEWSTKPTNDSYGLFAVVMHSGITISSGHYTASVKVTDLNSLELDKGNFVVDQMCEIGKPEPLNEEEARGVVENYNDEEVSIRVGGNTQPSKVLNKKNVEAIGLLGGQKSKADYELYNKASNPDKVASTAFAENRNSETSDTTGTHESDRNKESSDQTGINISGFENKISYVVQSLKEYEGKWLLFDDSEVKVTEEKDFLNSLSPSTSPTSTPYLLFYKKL
Outline: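 In 50mM HEPES pH 7.8 containing 0.5mM EDTA, 1mM TCEP, 0.1 mg/ml BSA and 0.01% Tween-20, 1nM USP1/UAF1 is exposed to compound for 15 min, then Ub-Rho (150nM final) is added and fluorescence is read over time.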

[12] = target: Cytochrome P450 2C19 (Homo sapiens) (UniProt P33261); assay: qHTS Assay for Inhibitors and Substrates of Cytochrome P450 2C19 (AID 899; active = well fitted curve in the direction sought with a large enough effect; an effect the other way counts as inactive or inconclusive; note: nearly all actives have a fitted effect of over 60% in size; note: potency is the fitted concentration of half-maximal effect); conditions: recombinant CYP2C19, luciferin-H EGE luminescence; series mostly up to 11.4 µM
Chain of Cytochrome P450 2C19 (Homo sapiens) (P33261 whole entry, looked up): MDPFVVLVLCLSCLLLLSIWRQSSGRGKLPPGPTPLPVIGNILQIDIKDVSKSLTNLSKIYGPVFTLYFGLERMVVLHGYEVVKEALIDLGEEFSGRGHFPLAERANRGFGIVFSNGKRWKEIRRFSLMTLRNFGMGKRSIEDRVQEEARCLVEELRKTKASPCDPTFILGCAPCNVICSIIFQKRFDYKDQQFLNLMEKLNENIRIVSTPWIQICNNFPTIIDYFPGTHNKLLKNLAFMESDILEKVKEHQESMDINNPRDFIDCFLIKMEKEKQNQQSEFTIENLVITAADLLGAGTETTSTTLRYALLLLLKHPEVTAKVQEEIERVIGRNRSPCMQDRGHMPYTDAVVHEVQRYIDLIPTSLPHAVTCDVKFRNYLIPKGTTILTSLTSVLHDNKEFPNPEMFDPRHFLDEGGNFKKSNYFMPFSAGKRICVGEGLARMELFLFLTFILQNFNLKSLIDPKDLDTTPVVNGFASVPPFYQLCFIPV
Outline: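 Reactions contain 5nM enzyme, 10uM Luciferin-H EGE (KM) and 50mM KPO4; compound preincubates 10 min at 37C, NADPH regeneration starts turnover for 60 min. Luminescence after detection reagent gives activity.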

[13] = target: Cytochrome P450 3A4 (Homo sapiens) (UniProt P08684); assay: qHTS Assay for Activators of Cytochrome P450 3A4 (AID 885; active = well fitted curve in the direction sought with a large enough effect; an effect the other way counts as inactive or inconclusive; note: nearly all actives have a fitted effect of over 65% in size; note: potency is the fitted concentration of half-maximal effect); conditions: recombinant CYP3A4, Luciferin-PPXE luminescence, 60 min; series mostly up to 11.4 µM
Chain of Cytochrome P450 3A4 (Homo sapiens) (P08684 whole entry, looked up): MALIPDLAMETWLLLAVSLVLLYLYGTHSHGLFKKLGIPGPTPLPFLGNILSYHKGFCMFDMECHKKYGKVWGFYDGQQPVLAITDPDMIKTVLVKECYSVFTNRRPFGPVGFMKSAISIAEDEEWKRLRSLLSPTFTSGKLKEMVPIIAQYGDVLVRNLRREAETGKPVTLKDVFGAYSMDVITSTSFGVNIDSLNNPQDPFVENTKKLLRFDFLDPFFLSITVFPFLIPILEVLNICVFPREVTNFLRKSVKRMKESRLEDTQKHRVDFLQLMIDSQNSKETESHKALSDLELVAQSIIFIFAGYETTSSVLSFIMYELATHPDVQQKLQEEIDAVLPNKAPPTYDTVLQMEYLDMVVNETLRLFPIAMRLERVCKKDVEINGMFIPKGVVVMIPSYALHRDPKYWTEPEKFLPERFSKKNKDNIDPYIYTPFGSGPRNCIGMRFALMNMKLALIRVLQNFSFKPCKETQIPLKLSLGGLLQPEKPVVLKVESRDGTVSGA
Outline: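 Luminescent readout of luciferin formed from 25 uM Luciferin-PPXE (KM level) by 20 nM CYP3A4 in 200 mM KPO4, with 60 min NADPH-driven reaction at room temperature after 10 min compound exposure. Ketoconazole (57 uM) defined 100% inhibition.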

[14] = target: Cytochrome P450 3A4 (Homo sapiens) (UniProt P08684); assay: qHTS Assay for Inhibitors and Substrates of Cytochrome P450 3A4 (AID 884; active = well fitted curve in the direction sought with a large enough effect; an effect the other way counts as inactive or inconclusive; note: % is set by controls: 0 for no effect and ±100 for the full control effect; nearly all actives have a fitted effect of over 50% in size); conditions: recombinant CYP3A4, Luciferin-PPXE luminescence; series mostly up to 57.1 µM
Outline: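 Luminescent readout of luciferin produced by CYP3A4 (20 nM) dealkylation of Luciferin-PPXE, 25 uM (its KM). NADPH-driven reaction ran 60 min at RT after 10 min compound preincubation; data scaled to 57 uM ketoconazole as 100% inhibition.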

CC(=O)Nc1cc(CN2CCCCC2)c(O)c2ncccc12
inactive: Potency [1] > 11.4 µM | activity change, negative = inhibition [2] 4.21% | activity, negative = inhibition [3] 6.71% | Potency [4] > 46 µM | Potency [5] > 9.22 µM | Potency [6] | Potency [7]

c1ccc(CSCCc2ccncc2)cc1
inactive: Potency [1] > 11.4 µM | activity change, negative = inhibition [2] -1.16% | activity change, negative = inhibition [8] -10.1% | Potency [4] > 46 µM | Potency [5] > 9.22 µM | Potency [6] | Potency [7]
active: Potency [9] 0.316 µM | Potency [10] 1.26 µM

COc1ccc(C[C@H](O)CN2CCOCC2)cc1
inactive: Potency [1] > 11.4 µM | activity change, negative = inhibition [2] -3.04% | activity, negative = inhibition [3] 9.2% | Potency [4] > 46 µM | Potency [5] > 9.22 µM | Potency [6] | Potency [7]

COc1ccccc1-c1nc(NCCc2cnc[nH]2)c2ccccc2n1
inactive: Potency [1] > 11.4 µM | activity change, negative = inhibition [2] 17.1% | activity, negative = inhibition [3] 22.8% | Potency [4] > 46 µM | Potency [5] > 46 µM | Potency [6] | Potency [7] | Potency [11]

O=[N+]([O-])c1ccc(CS(=O)Cc2ccccc2)cc1 (stereo unspecified)
active: Potency [12] 1.26 µM
inactive: Potency [1] > 11.4 µM | activity change, negative = inhibition [2] -8.79% | activity change, negative = inhibition [8] -22% | Potency [4] > 46 µM | Potency [5] > 9.22 µM | Potency [6] | Potency [7]

CC(=O)NC1=C(OS(=O)(=O)c2ccc(C)cc2)CN(C)C1=O
inactive: Potency [1] > 11.4 µM | activity change, negative = inhibition [2] 24.1% | activity, negative = inhibition [3] -10.5% | Potency [4] > 46 µM | Potency [5] > 9.22 µM | Potency [6] | Potency [7]

O[C@@H](c1cc(-c2ccccc2)nc2c1ccc1ccccc12)[C@@H]1CCCCN1
inactive: Potency [1] > 11.4 µM | activity change, negative = inhibition [2] -3.12% | activity, negative = inhibition [3] 9.42% | Potency [4] > 46 µM | Potency [5] > 9.22 µM | Potency [6]

O=C(O)c1cc(-c2ccc(-c3ccccc3)cc2)nc2cc3ccccc3cc12
inactive: Potency [1] > 11.4 µM | activity change, negative = inhibition [2] -7.09% | activity, negative = inhibition [3] -0.262% | Potency [4] > 46 µM | Potency [5] > 9.22 µM | Potency [6] | Potency [7]

CC(CCc1nc2ccccc2s1)(c1ccc(O)cc1)c1ccc(O)cc1
inactive: Potency [1] > 11.4 µM | activity change, negative = inhibition [2] 7.74% | activity change, negative = inhibition [8] 1.62% | Potency [4] > 46 µM | Potency [5] > 9.22 µM | Potency [6] | Potency [7]

Fc1cccc(Cl)c1/C=N\N=C1c2ccccc2-c2ccccc21
inactive: Potency [1] > 11.4 µM | activity change, negative = inhibition [2] 13.6% | activity, negative = inhibition [3] 6.95% | Potency [4] > 46 µM | Potency [5] > 9.22 µM | Potency [6] | Potency [7]

CC(=O)Nc1ccc2c(c1)/C(=C/c1ccc([N+](C)(C)C)cc1)c1ccccc1-2
inactive: activity change, negative = inhibition [2] -9.13% | activity, negative = inhibition [3] 4.17% | Potency [4] > 46 µM | Potency [5] > 9.22 µM | Potency [6] | Potency [7]
active: Potency [1] 9.02 µM

O=C(O)c1oc(C(=O)O)c(C(=O)O)c1C(=O)O
inactive: Potency [1] > 11.4 µM | activity change, negative = inhibition [2] 10.9% | activity change, negative = inhibition [8] 7.7% | Potency [4] > 46 µM | Potency [5] > 9.22 µM | Potency [6] | Potency [7]

CN(C)CCC[C@@H]1c2ccccc2Oc2ccc(C(F)(F)F)cc21
inactive: Potency [1] > 11.4 µM | activity change, negative = inhibition [2] 21.1% | activity, negative = inhibition [3] 4.88% | Potency [4] > 46 µM | Potency [5] > 9.22 µM | Potency [6] | Potency [7]

O=C(O)[C@H]1CCCC[C@@H]1c1c2ccc(=O)c(O)c-2oc2c(O)c(O)ccc12
inactive: Potency [1] > 11.4 µM | activity change, negative = inhibition [2] -17.7% | activity change, negative = inhibition [8] 0.0388% | Potency [4] > 46 µM | Potency [5] > 9.22 µM | Potency [7]

NC(Cc1ccccc1)(C(=O)O)C(=O)O
inactive: Potency [1] > 11.4 µM | activity change, negative = inhibition [2] 4.48% | activity, negative = inhibition [3] -6.13% | Potency [4] > 46 µM | Potency [5] > 9.22 µM | Potency [6] | Potency [7]

Nc1ccc(N(S(=O)(=O)c2ccccc2)S(=O)(=O)c2ccccc2)c(Cl)c1
inactive: Potency [1] > 11.4 µM | activity change, negative = inhibition [2] -27.7% | activity change, negative = inhibition [8] -14.8% | Potency [4] > 46 µM | Potency [5] > 9.22 µM | Potency [6] | Potency [13]
active: Potency [9] 3.16 µM | Potency [12] 0.158 µM

Clc1ccc(/C=C\c2nc(Cl)c(-c3ccc(Cl)cc3)c(Cl)n2)cc1
inactive: Potency [1] > 11.4 µM | activity change, negative = inhibition [2] -5.65% | activity, negative = inhibition [3] -0.809% | Potency [4] > 46 µM | Potency [5] > 9.22 µM | Potency [6] | Potency [7]

O=C(O)CSCC(=O)c1ccccc1
inactive: Potency [1] > 11.4 µM | activity change, negative = inhibition [2] 3.6% | activity change, negative = inhibition [8] 11.1% | Potency [4] > 46 µM | Potency [5] > 9.22 µM | Potency [6] | Potency [7] | Potency [9] | activity change, negative = inhibition [14] -4.13% [at 11.4 µM] | Potency [10] | Potency [12]

C[C@@H]1CC[C@H]2[C@H](C)[C@H]3[C@H](C[C@H]4[C@@H]5CC=C6C[C@@H](O)CC[C@@]6(C)[C@@H]5C[C@@H](O)[C@]34C)N2C1
inactive: Potency [1] > 11.4 µM | activity change, negative = inhibition [2] -4.34% | activity, negative = inhibition [3] -3.84% | Potency [4] > 46 µM | Potency [5] > 9.22 µM | Potency [6] | Potency [7]

C[C@H]1CCCC=CC2C[C@H](OC(=O)CN(C)C)C[C@@H]2[C@@H](O)/C=C\C(=O)O1 (stereo partly specified)
active: Potency [13] 3.98 µM
inactive: Potency [1] > 11.4 µM | activity change, negative = inhibition [2] -7.78% | activity change, negative = inhibition [8] 29.7% | Potency [4] > 46 µM | Potency [5] > 9.22 µM | Potency [6] | Potency [7] | Potency [9] | activity change, negative = inhibition [14] 229% [at 11.4 µM]
